Assay results as given in PubChem BioAssay.
Calls of active or inactive are those of the source.

Columns and labels:
[1] = test system: Plasmodium falciparum Sir2 (PF13_0152, Sir2A); experiment: Plasmodium falciparum Sir2A binding compounds – biochemical, small-molecule microarray, 635 nm fluorescence, primary screen (AID 1098); conditions: fluorescence 635 nm, higher = more signal;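 note: score merges spot fluorescence intensity with its signal-to-noise ratio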
[2] = probe aDKK1 binding to arrayed compounds – biochemical, biotinylated probe, 635/667 nm fluorescence, primary screen (AID 1099); conditions: small-molecule microarray, higher = more signal;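 note: score merges 667nm spot fluorescence with signal to noise across triplicate slides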
[3] = probe aCHRDL2 binding to arrayed compounds – biochemical, biotinylated probe, 635/667 nm fluorescence, primary screen (AID 1100); conditions: small-molecule microarray, higher = more signal
[4] = change in splice reporter luminescence, either direction, cell-based, HEK293, spliceosome inhibition project, primary screen (AID 1101); conditions: HEK293 splicing luciferase reporter, 24 h, higher = more signal, called active from +8 up or from −8 down;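 note: HEK293 cells carrying a splicing-competent luciferase reporter gene; test concentration not given here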
[5] = molecular target: Fibroblast growth factor 10 (Homo sapiens) (UniProt O15520); experiment: compounds binding fibroblast growth factor 10 – biochemical, small-molecule microarray, 635 nm fluorescence, primary screen (AID 1102); conditions: FGF10 binding, fluorescence 635 nm, higher = more signal
Chain of Fibroblast growth factor 10 (Homo sapiens) (O15520 whole entry, looked up): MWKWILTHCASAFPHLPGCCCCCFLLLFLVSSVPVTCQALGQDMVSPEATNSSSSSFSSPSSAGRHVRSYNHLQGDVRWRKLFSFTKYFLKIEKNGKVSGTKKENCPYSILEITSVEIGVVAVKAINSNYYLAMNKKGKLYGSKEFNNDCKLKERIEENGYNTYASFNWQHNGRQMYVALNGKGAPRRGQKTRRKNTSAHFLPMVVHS

[6] = test system: glycogen synthase kinase-3 (GSK3A per assay name; protocol says GSK3B); experiment: compounds binding glycogen synthase kinase-3 – biochemical, small-molecule microarray, 635 nm fluorescence, GSK3A, primary screen (AID 1103); conditions: fluorescence 635 nm, higher = more signal; note: the record names both GSK3A and GSK3B
[7] = molecular target: Epidermal growth factor receptor (Homo sapiens) (UniProt P00533); experiment: compounds binding epidermal growth factor receptor – biochemical, small-molecule microarray, 635 nm fluorescence, primary screen (AID 1104); conditions: EGFR binding, higher = more signal;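 note: score merges 667 nm emission intensity with spot signal to noise over triplicate slides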
Chain of Epidermal growth factor receptor (Homo sapiens) (P00533 whole entry, looked up): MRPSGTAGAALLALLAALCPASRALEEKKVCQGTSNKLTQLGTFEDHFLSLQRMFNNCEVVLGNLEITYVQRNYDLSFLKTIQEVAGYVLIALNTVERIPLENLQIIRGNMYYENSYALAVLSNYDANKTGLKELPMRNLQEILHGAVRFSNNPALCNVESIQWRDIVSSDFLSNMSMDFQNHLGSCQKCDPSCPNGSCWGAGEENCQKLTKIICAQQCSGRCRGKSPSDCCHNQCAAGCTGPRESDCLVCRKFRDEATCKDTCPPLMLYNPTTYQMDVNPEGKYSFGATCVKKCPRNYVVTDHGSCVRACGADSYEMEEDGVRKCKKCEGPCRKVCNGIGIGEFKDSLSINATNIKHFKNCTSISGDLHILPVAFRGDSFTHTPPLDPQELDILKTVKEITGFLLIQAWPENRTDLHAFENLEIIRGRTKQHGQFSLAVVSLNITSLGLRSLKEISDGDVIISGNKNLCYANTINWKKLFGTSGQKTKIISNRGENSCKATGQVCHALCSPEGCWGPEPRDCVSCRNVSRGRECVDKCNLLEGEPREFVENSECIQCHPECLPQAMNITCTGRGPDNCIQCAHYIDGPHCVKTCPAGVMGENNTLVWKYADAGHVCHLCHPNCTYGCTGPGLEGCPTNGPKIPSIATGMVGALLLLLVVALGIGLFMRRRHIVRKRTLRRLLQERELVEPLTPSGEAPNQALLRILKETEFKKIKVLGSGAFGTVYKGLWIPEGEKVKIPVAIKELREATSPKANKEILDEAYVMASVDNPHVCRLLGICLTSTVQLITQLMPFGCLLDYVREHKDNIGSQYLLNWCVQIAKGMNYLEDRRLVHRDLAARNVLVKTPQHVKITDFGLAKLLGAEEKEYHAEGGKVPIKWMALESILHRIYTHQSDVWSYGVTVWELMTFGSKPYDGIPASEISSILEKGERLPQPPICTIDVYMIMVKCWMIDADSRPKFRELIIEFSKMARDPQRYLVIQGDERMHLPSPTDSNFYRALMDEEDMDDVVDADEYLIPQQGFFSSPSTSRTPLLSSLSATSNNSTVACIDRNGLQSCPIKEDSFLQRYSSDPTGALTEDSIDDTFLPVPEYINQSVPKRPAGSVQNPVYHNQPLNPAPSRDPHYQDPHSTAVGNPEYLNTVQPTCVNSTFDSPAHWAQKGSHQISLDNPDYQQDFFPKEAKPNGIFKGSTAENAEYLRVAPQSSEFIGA

[8] = molecular target: Follistatin-related protein 3 (Homo sapiens) (UniProt O95633); experiment: compounds binding follistatin-related protein 3 – biochemical, small-molecule microarray, 635 nm fluorescence, primary screen (AID 1105); conditions: FSTL3 binding, higher = more signal;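 note: score merges emission near 667 nm and signal to noise per printed spot across three slides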
Chain of Follistatin-related protein 3 (Homo sapiens) (O95633 whole entry, looked up): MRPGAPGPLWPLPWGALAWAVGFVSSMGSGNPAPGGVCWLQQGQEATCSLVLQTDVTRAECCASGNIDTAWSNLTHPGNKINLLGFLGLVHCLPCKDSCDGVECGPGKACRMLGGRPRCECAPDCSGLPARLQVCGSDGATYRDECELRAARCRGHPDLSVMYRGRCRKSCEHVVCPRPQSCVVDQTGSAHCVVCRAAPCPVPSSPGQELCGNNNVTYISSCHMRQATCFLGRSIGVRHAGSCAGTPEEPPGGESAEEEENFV

[9] = molecular target: Dickkopf-related protein 1 (Homo sapiens) (UniProt O94907); experiment: small molecules binding DKK1 protein – biochemical, small-molecule microarray, 635 nm fluorescence scan, primary screen (AID 1106); conditions: higher = more signal;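 note: score merges emission near 667 nm with signal to noise over three replicate slides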
Chain of Dickkopf-related protein 1 (Homo sapiens) (O94907 whole entry, looked up): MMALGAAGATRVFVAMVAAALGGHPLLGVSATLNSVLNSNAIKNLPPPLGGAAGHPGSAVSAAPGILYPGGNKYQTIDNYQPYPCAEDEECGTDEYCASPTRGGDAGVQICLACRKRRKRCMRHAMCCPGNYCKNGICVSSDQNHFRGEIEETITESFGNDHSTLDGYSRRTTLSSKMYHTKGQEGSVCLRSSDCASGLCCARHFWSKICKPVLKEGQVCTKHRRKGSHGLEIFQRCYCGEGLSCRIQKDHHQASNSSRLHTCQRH

[10] = test system: Inhibin beta A chain (activin A); experiment: small molecules binding activin A – biochemical, small-molecule microarray, 635 nm fluorescence scan, primary screen (AID 1107); conditions: INHBA, higher = more signal;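 note: mouse activin A protein probed at 4.33 µg/mL on printed slides; score merges bound-protein fluorescence near 667 nm with spot signal-to-noise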
[11] = test system: Human papillomavirus type 1a protein E7 (residues 44-93); experiment: small molecules binding HPV E7 44-93 – biochemical, small-molecule microarray, residues 44-93, 635 nm fluorescence, primary screen (AID 1108); conditions: fluorescence 635 nm, higher = more signal;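 note: E7 fragment applied at 1 µg/mL in TBST for 1 h at 4 C; score combines spot fluorescence with its signal to noise ratio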
[12] = hepatitis C replication reporter changes, two-sided – Huh7 cells, luciferase reporter, HCV replication inhibitor project, primary screen (AID 1109); conditions: Huh7 HCV replicon luciferase reporter, 48 h; higher = more signal;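 note: huh7 hepatoma cells harbouring a luciferase neomycin HCV replicon reporter; luciferase luminescence as measure of HCV replicon replication; test concentration not given here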
[13] = molecular target: Left-right determination factor 2 (Homo sapiens) (UniProt O00292); experiment: small molecules binding LEFTY2 protein – biochemical, small-molecule microarray, 635 nm fluorescence scan, primary screen (AID 1110); conditions: higher = more signal
Chain of Left-right determination factor 2 (Homo sapiens) (O00292 whole entry, looked up): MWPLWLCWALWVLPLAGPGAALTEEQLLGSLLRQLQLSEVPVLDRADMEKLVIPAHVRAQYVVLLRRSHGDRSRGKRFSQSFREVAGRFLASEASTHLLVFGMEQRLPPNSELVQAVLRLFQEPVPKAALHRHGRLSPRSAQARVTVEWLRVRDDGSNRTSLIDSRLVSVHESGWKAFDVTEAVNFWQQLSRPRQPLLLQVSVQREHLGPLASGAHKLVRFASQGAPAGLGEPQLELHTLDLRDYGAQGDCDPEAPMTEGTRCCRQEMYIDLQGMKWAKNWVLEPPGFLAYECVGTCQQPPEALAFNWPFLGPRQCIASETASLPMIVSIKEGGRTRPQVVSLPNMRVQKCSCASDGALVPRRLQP

[14] = molecular target: Calmodulin-1 (Homo sapiens) (UniProt P0DP23); experiment: small molecules binding calmodulin-1 with EGTA – biochemical, small-molecule microarray, Cy5-labelled CALM1, profiling panel (AID 1111); conditions: Cy5-CALM1 binding fluorescence, higher = more signal;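 note: labelled calmodulin applied in Tris saline Tween buffer holding calcium plus EGTA and DTT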
[15] = molecular target: Calmodulin-1 (Homo sapiens) (UniProt P0DP23); experiment: small molecules binding Ca-loaded calmodulin-1 – biochemical, small-molecule microarray, Cy5-labelled CALM1, plus calcium, artefact control for SMM control-protein annotation, profiling panel (AID 1112); conditions: Cy5-CALM1 binding fluorescence, higher = more signal;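 note: score merges spot fluorescence with signal to noise from triplicate slides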
[16] = probe aWnt5a binding to arrayed compounds – biochemical, biotinylated probe, 635/667 nm fluorescence, primary screen (AID 1113); conditions: small-molecule microarray, higher = more signal;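 note: score merges 667 nm fluorescence intensity with signal-to-noise per printed feature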
[17] = probe aShh binding to arrayed compounds – biochemical, biotinylated probe, 635/667 nm fluorescence, primary screen (AID 1114); conditions: small-molecule microarray, higher = more signal;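 note: probe is biotin-labelled aShh protein from a stem cell growth factor screen; measures binding of labelled protein to compounds printed on the slide; score merges feature fluorescence at 667 nm with signal-to-noise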
[18] = probe aNog binding to arrayed compounds – biochemical, biotinylated probe, 635/667 nm fluorescence, primary screen (AID 1115); conditions: small-molecule microarray, higher = more signal;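 note: probe is biotinylated aNog protein used at 0.15 µg/mL for 1 h at 4 C; z-score combines 667 nm fluorescence of each spot with its signal to noise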
[19] = molecular target: Torsin-1A-interacting protein 1 (Homo sapiens) (UniProt Q5JTV8); experiment: compound microarray binding of lysate hLAP1 – cell lysate, small-molecule microarray, COS7 lysate, 635/667 nm fluorescence, primary screen (AID 1116); conditions: 635 nm fluorescence, higher = more signal
Chain of Torsin-1A-interacting protein 1 (Homo sapiens) (Q5JTV8 whole entry, looked up): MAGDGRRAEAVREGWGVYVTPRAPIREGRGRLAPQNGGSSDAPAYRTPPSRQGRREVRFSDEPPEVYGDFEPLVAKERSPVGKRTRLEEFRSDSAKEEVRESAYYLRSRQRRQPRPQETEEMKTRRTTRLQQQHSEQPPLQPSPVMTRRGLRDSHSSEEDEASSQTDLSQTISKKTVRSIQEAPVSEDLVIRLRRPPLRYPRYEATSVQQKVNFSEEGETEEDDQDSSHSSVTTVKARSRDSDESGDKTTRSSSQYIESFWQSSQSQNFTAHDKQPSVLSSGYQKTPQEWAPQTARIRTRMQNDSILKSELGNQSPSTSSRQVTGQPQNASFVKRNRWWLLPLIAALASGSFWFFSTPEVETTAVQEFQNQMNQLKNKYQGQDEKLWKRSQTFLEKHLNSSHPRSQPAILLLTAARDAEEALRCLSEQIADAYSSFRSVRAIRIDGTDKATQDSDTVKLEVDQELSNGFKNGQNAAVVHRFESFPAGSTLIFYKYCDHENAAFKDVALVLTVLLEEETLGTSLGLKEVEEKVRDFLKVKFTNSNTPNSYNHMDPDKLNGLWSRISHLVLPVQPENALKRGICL

[20] = molecular target: Alpha-bungarotoxin (Bungarus multicinctus) (UniProt P60615); experiment: compounds binding labelled alpha-BTX control protein – biochemical, small-molecule microarray, Alexa647 label, 635/667 nm fluorescence, artefact control for SMM control protein annotation, profiling panel (AID 1117); conditions: alpha-BTX-A647 binding fluorescence, higher = more signal
Chain of Alpha-bungarotoxin (Bungarus multicinctus) (P60615 whole entry, looked up): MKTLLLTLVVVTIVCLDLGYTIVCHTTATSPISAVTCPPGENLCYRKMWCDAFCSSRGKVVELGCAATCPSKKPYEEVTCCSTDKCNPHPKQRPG

SMILES | composite z-score [1] | composite z-score [2] | composite z-score [3] | z-score [4] | composite z-score [5] | composite z-score [6] | composite z-score [7] | composite z-score [8] | composite z-score [9] | composite z-score [10] | composite z-score [11] | z-score [12] | composite z-score [13] | composite z-score [14] | composite z-score [15] | composite z-score [16] | composite z-score [17] | composite z-score [18] | composite z-score [19] | composite z-score [20]
C[C@]1(C(=O)NCCN2CCOCC2)c2ccccc2C(=O)N(Cc2cc(F)cc(C(F)(F)F)c2)[C@H]1c1ccc(CO)cc1 | 1.81 | -0.0342 | 0.841 | -0.0156 (inactive) | -0.134 | -0.626 | -1.01 | -0.0362 | -0.876 | 0.59 | 1.38 | -1.06 | -1.37 | -0.17 | -1.02 | -0.148 | -0.0222 | -0.41 | 1.88 | 2.4
O=C1O[C@H](c2ccccc2)[C@H](c2ccccc2)N2[C@H]1[C@@H](C(=O)O)[C@]1(C(=O)Nc3ccc(C#CC4(O)CCCCCC4)cc31)[C@H]2c1ccc(O)cc1 | 0.502 | -0.2 | 0.14 | -0.574 (inactive) | 0.0884 | -0.103 | 0.161 | -0.544 | -0.297 | 0.138 | 0.628 | -0.772 | -0.114 | 0.277 | 0.431 | -0.124 | 0.0611 | -0.291 | -0.0781 | -0.0118
CN1C(=O)C2C=CC(C(O)c3ccc(F)cc3)N(NC(=O)OC(C)(C)C)C2C1=O (stereo not given) | 0.578 | -0.066 | 0.535 | 1.15 (inactive) | 0.45 | 0.336 | -0.196 | 0.15 | -0.767 | 0.471 | 1.36 | -0.428 | -0.205 | 0.989 | 0.469 | -0.109 | 0.265 | 1.12 | -0.102 | 0.613
COc1cccc(/C=C(\C#N)C(=O)Nc2c(C)n(C)n(-c3ccccc3)c2=O)c1 | 0.129 | -0.0045 | 0.0654 | -0.238 (inactive) | 0.179 | 0.497 | 0.413 | 0.447 | 0.0952 | 0.141 | 1.11 | -0.479 | 0.303 | 1.27 | 0.0209 | -0.0894 | -0.223 | -0.0899 | 0.569 | 1.19
[N-]=[N+]=Nc1ccccc1C[C@]1(C(=O)O)N=C(c2ccc(OCCCO)cc2)O[C@H]1c1ccccc1 | 1.71 | 0.336 | 0.724 | -0.918 (inactive) | 0.143 | 0.0096 | -0.839 | 0.195 | -0.689 | 0.86 | 1.36 | 0.939 | -1.07 | 0.163 | 0.943 | 0.2 | -0.0337 | 0.564 | 0.764 | 0.618
COC(=O)[C@@]1(Cc2ccc(F)cc2)[C@H]2c3cc(C(=O)N(C)C)n(Cc4c(CO)[nH]cc(C)c4=O)c3C[C@H]2CN1C(=O)c1ccccc1 | -0.0424 | 0.617 | 0.721 | -0.73 (inactive) | 0.663 | -0.271 | 0.0656 | -0.217 | -0.12 | 0.693 | -0.275 | -0.573 | -0.104 | 0.263 | -0.184 | 0.0375 | 0.649 | 1.38 | 1.16 | 0.0084
CC1CC/C=C\[C@H]2OC34C=CCN(C(C)(C)C)C(=O)[C@H]3N(C(CO)C(C)C)C(=O)[C@@H]4C2C(=O)O1 (stereo not given in full) | 0.337 | -0.193 | -0.347 | 0.792 (inactive) | 0.352 | 0.156 | -0.33 | 0.27 | 0.391 | 0.524 | -1.26 | 0.434 | 0.272 | -0.745 | -0.554 | -0.0882 | 0.0469 | -0.316 | 0.952 | -0.62
CCOC(=O)C=Cc1ccccc1O | 0.109 | -0.0604 | 0.329 | -1.74 (inactive) | 0.278 | 0.513 | 0.363 | 0.435 | -0.0242 | 0.75 | 1.22 | -2.36 | 0.233 | -0.166 | -0.72 | -0.0462 | 0.151 | -0.0381 | 0.0446 | 0.377
O=C(O)[C@H]1C[C@H]2C(=O)N[C@@H](Cc3ccccc3)C(=O)N2[C@H]1c1cccc(OCCO)c1 | 0.348 | 0.507 | 0.198 | -0.129 (inactive) | 0.986 | 0.874 | 0.391 | 1.2 | 1.17 | 0.206 | 0.0635 | 4.5 | 0.978 | -0.309 | -0.411 | 0.0079 | -0.214 | 0.185 | 0.543 | 0.366
CCOC(=O)C1=C[C@@H](C(C)(C)C)N(S(=O)(=O)c2ccc(C)cc2)[C@H]1c1ccc(C)cc1 | 0.772 | 0.46 | 0.517 | -0.598 (inactive) | 1.3 | 0.995 | 0.78 | 1.26 | 0.541 | 0.516 | 0.974 | -1.04 | 0.424 | 1.81 | -0.0354 | 0.0479 | -0.0709 | 1.27 | 0.229 | 1.11
C=CCC(OC(C)=O)[C@@H]1[C@@H](N(Cc2cc3ccccc3o2)C(=O)c2ccc(-c3ccccc3)cc2)c2cc(OCCCO)ccc2N1C(=O)Cc1ccc(OC)cc1 (stereo not given in full) | 0.104 | -0.102 | 0.0935 | -0.762 (inactive) | 0.247 | -0.744 | 0.0306 | 0.307 | 0.063 | 0.774 | -0.401 | -1.46 | 0.0189 | -0.184 | 0.464 | -0.0758 | -0.335 | -0.216 | -0.195 | -0.17
